The campaign covered roughly 350,000 compounds. About 31,000 (8.9%) were called active. Inconclusive results (about 15%) are left out. This is one part of a sample in which actives are shown more often than they occur. A number with no mark means an inactive call. The call rests on the fitted dose curve; in most records, active means well fitted inhibition curve with a large enough effect; inconclusive means small, poorly fitted or top-dose-only effect; inactive means no such curve, though single readings can be large or run the other way.
On the % scale 0 is the no-effect control and ±100 the full control effect; potency means the concentration at half of the fitted maximal effect.

Chain of Histone-lysine N-methyltransferase EHMT2 (Homo sapiens) (Q96KQ7 913-1193 limits assumed): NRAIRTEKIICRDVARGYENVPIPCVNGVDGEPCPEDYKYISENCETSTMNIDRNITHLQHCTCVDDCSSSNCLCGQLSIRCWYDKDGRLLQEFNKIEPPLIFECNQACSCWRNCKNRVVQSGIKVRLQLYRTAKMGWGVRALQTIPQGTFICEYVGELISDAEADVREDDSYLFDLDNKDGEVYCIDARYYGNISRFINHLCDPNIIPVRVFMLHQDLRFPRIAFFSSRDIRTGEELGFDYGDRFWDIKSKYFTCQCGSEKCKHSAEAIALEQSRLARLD

This assay addresses Histone-lysine N-methyltransferase EHMT2 (Homo sapiens) (UniProt Q96KQ7). The experiment in a line: qHTS Assay for Inhibitors of Histone Lysine Methyltransferase G9a. Further: nearly all actives have a fitted effect of over 75% in size. The conditions noted are these: G9a H3K9 monomethylation, AlphaScreen, 2 h; series mostly up to 59 µM; activity, negative = inhibition: at the top concentration. In a few lines: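 Compounds were preincubated with 20 nM G9a for 15 min, after which biotinylated H3K9 peptide (500 nM) and SAM (20 uM) started a 2 h room-temperature reaction. Monomethylated product was quantified by antibody-based AlphaScreen chemiluminescence.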
A general note: qHTS replaces the single test concentration by a dilution series.
Turning to `Cc1ccc(C(=O)Nc2ccc(OCc3cc(=O)n4c(C)csc4n3)cc2)cc1`, the “activity, negative = inhibition” value is 4.04%.
Regarding `Cc1ccc(Cl)cc1N1CCN(S(=O)(=O)c2cc3[nH]c(=O)c(=O)[nH]c3cc2C)CC1`, the “activity, negative = inhibition” value is -35.6%.
On the same count and under the same terms, to `CCOC(=O)c1ccc(NC(=O)CC2C(=O)N(c3ccccc3)C(=O)N2Cc2cccs2)cc1` (stereo not drawn) belongs 3.95%; to `CCOc1cc(/C=N/NC(=O)CN2CCCCC2)ccc1O`, 21.9% [at 102 µM].
Same read-out and setting: the figure for `COc1ccc(/C=N/N=C2/C(=O)Nc3ccccc32)cc1O` is 16.7%; for `Cc1onc(-c2ccc(F)cc2F)c1C(=O)Nc1cccc(C(F)(F)F)c1` it is 3.49%.
Turning to `Cc1cccc(CNC(=O)c2cnc3sc(N4CCCCC4)nn3c2=O)c1`, the “activity, negative = inhibition” value was 7.83%.
`COCCOC(=O)C1=C(C)NC(=O)NC1c1ccc(Cl)cc1` (stereo not drawn): the “activity, negative = inhibition” value was 20.2%.
Same read-out and setting: the figure for `Cc1ccccc1-n1c(=O)c2ccccc2n(Cc2ccc(F)cc2)c1=O` is 3.97%; for `CC(=O)Nc1cccc(NC(=O)c2c(-c3ccccc3)noc2C)c1` it is 10.1% [at 12.7 µM].
For `O=c1[nH]c(N2CCOCC2)nc2ccccc12`, the “activity, negative = inhibition” value is 15.6% [at 102 µM].
Still for that read-out and setting: to `CC(=O)N1CCN(C(=O)c2cc(-c3ccc(C)o3)nc3ccccc23)CC1` belongs -3.86% [at 0.501 µM]; to `O=C(COC(=O)CNC(=O)C1CCCCC1)NCc1ccccc1`, 3.72% [at 12.7 µM].
On the same count and under the same terms, the figure for `COc1ccccc1CCNC(=O)CN1C(=O)NC2(CCCC2)C1=O` is 8.45% [at 0.501 µM]; for `N#Cc1c(NC(=O)c2ccc(N3CCOCC3)c([N+](=O)[O-])c2)sc2c1CCCC2` it is 24.3%.
On the same count and under the same terms, the figure for `Oc1ccc2nc(Cc3ccccc3)[nH]c2c1` is -45.3% [at 12.7 µM]; for `O=C(Nc1ccc2ccccc2c1)/C(=C\c1ccc2c(c1)OCO2)NC(=O)c1ccco1` it is -19.2%; for `CCOc1ccccc1OCC(=O)Nc1ccccc1C(=O)NC1CC1` it is -41.6% [at 102 µM].
`O=C1Nc2ccc([N+](=O)[O-])cc2C1=Nc1cccc(CO)c1`: the “activity, negative = inhibition” value is 5.69% [at 102 µM].
Turning to `CNC(=S)N/N=C/c1cn(Cc2ccc(C)cc2)c2ccccc12`, the Potency was 44.7 µM (active).
`COc1ccccc1CNC(=O)CS(=O)(=O)c1cccc2nsnc12`: the “activity, negative = inhibition” value is 3.96%.
On the same count and under the same terms, the figure for `CCOC(=O)c1ccccc1NC(=O)CC1Nc2ccccc2NC1=O` (stereo not drawn) is -4.54%.
On the same count and under the same terms, the figure for `Cc1ccc(NC(=S)N(CCN(C)C)Cc2cccs2)cc1C` is -39.7% [at 102 µM]; for `CCCCn1c(N)c(N(CC)C(=O)/C=C/c2ccco2)c(=O)[nH]c1=O` it is -6.99%; for `CCCCOc1ccc(C(=O)Nc2cccc(-c3nc4ccccc4o3)c2C)cc1` it is -21%.
`S=C(NCCCc1cnc[nH]1)NCCCN(Cc1ccc(Cl)c(Cl)c1)c1ccc(Br)cn1`: the Potency was 25.1 µM (active).
`O=c1c2ccccc2cnn1Cc1n[nH]c(=S)n1-c1ccccc1F`: the Potency was 31.6 µM (active).
For the molecule `CN(C)c1ccc(N/C=C/C(=O)C(F)(F)F)cc1`, the Potency was 7.08 µM (active).
With `COC(=O)c1ccc(COc2cc([N+](=O)[O-])cc3cccnc23)cc1`, the “activity, negative = inhibition” value is -18.3% [at 102 µM].
As to `Cc1cnc(C(=O)N2CCCC(C(=O)c3ccc(C(F)(F)F)cc3)C2)cn1` (stereo not drawn), the Potency is 22.4 µM (active).
Regarding `COc1ccc(F)cc1S(=O)(=O)NCC(c1ccc2c(c1)OCO2)N1CCN(C)CC1` (stereo not drawn), the Potency is 50.1 µM (active).
For the molecule `COc1ccc([C@H]2CC(=O)C=C(c3ccc(C)cc3)C2)cc1`, the activity, negative = inhibition is -2.52% [at 0.501 µM].
Still for that read-out and setting: the figure for `CCOC(=O)C1=C(CCc2ccccc2)NC(=O)NC1c1ccc2ccccc2c1` (stereo not drawn) is -5.48% [at 102 µM]; for `COc1cccc(C(=O)Nc2ccc3nc4n(c(=O)c3c2)CCCCC4)c1` it is 1.5%; for `CCCCN(C)S(=O)(=O)c1ccc(C(=O)Nc2sc3c(c2C(N)=O)CC(C)(C)NC3(C)C)cc1` it is 8.97%.
Consider `CCOC(=O)c1c(NC(=O)/C(C#N)=C/c2ccccc2)sc2c1CCC2`, for which the “activity, negative = inhibition” value is -0.979%.
On the same count and under the same terms, the figure for `CC(=O)Nc1ccc(S(=O)(=O)Nc2ccc(N3CCOCC3)c(F)c2)cc1` is -11.3%.
In the case of `CCOc1ccc(S(=O)(=O)NCCSc2ccccc2)cc1`, the “activity, negative = inhibition” value was 52.1% [at 102 µM].
On to `CCOc1ccc(N=Cc2c(O)n(-c3cccc(C)n3)c(=O)c3ccccc23)cc1`, for which the “activity, negative = inhibition” value was 5.98% [at 102 µM].
The same measure, in the same setting: to `COc1ccccc1CNC(=O)CCCCn1c(=O)c2ccccc2n(CC(=O)Nc2cc(Cl)ccc2C)c1=O` belongs -19.7%; to `CCOc1ccc2nc(Nc3nc4ccc(NC(C)=O)cc4s3)sc2c1`, -13.6%.
As to `CCN(CC)c1ccc(NC(=O)C2CCC(CNc3c(N4CCCC4)c(=O)c3=O)CC2)c(C)c1` (stereo not drawn), the Potency is 39.8 µM (active).
Regarding `CCc1nnc(NS(=O)(=O)c2ccc(NC(=S)NC(=O)c3cccs3)cc2)s1`, the “activity, negative = inhibition” value was -49.2% [at 102 µM].
Take `COc1cc(OC)c(-n2cc(-c3ccc(Cl)cc3)[nH]c2=O)cc1Cl`: the Potency is 31.6 µM (active).
As to `O=C(COc1ccccc1)NCc1ccc2c(c1)CCN2C(=O)c1ccc(F)cc1`, the “activity, negative = inhibition” value was -0.362%.
On the same count and under the same terms, to `COc1ccccc1CNC(=O)NCc1noc2ccc(C)cc12` belongs 9.85%; to `COc1cccc(NC(=O)CN(C)CC(=O)Nc2ccc3c(c2)CCC3)c1`, -6.51% [at 102 µM]; to `COc1cccc(NC(=O)CN(C)CC(=O)c2c(N)n(Cc3ccccc3)c(=O)n(C)c2=O)c1`, -2.39% [at 2.33 µM].
On the same count and under the same terms, to `O=C(NCc1ccccc1)C1CCN(S(=O)(=O)c2ccc3[nH]c(=O)ccc3c2)CC1` belongs 13.4%; to `Cc1ccc(CNC(=O)c2cccc3c2C(=O)c2ccc(N4CCC(C)CC4)cc2S3(=O)=O)cc1`, 6.64% [at 0.501 µM].
Regarding `CCC(=O)Nc1ccc(C(=O)N2CCN(C(=O)c3ccco3)CC2)cc1`, the “activity, negative = inhibition” value is 23.7% [at 102 µM].
The same measure, in the same setting: to `Cc1cc(NC(=O)CSc2nccn2-c2ccc([N+](=O)[O-])cc2)no1` belongs -0.25% [at 102 µM]; to `C=CCOc1ccc(/C=C/C(=O)OCC(=O)NC(C)c2ccc(F)cc2)cc1` (stereo not drawn), -17.7% [at 102 µM].
Regarding `COC(=O)c1ccc(-c2c(-c3ccccc3)ncc3cc(OC)c(OC)cc23)cc1`, the “activity, negative = inhibition” value is -32.8% [at 0.501 µM].
Consider `O=c1[nH]c(=O)n(Cc2ccco2)c2c1C(C(F)(F)F)(C(F)(F)F)N=C(c1ccco1)N2`, for which the Potency was 50.1 µM (active).
Consider `CCCC(=O)N1c2ccc(-c3csc(N)n3)cc2CC1C` (stereo not drawn), for which the Potency was 70.8 µM (active).
As for `CCN(CC)CCN(C(=O)c1cccc([N+](=O)[O-])c1)c1nc2ccc(OC)cc2s1`, the Potency is 50.1 µM (active).
Turning to `Cc1cc(NC(=O)CN2CCC(O)(c3cccc(F)c3)CC2)no1`, the Potency is 8.91 µM (active).
As for `O=C(CSc1nnc(-c2ccco2)n1CC1CCCO1)c1ccccc1` (stereo not drawn), the Potency was 50.1 µM (active).
On to `O=C(c1ccc(Oc2ccc(Cl)cc2)c([N+](=O)[O-])c1)N1CCCC1`, for which the “activity, negative = inhibition” value is -2.93% [at 102 µM].
Same read-out and setting: the figure for `Cc1ccc(-c2nn(-c3ccccc3)cc2C(=O)NC2CCC(O)CC2)cc1` (stereo not drawn) is 9.53% [at 2.33 µM]; for `O=C(COc1ccccc1F)OCc1cc(=O)n2nc(C3CCCCC3)sc2n1` it is 8.46%.
In the case of `O=C(COC(=O)c1cc(=O)[nH]c2ccccc12)NCc1cccc(Cl)c1`, the activity, negative = inhibition was 1.96% [at 12.7 µM].
